Test results taken from PubChem BioAssay (Tox21).
Records with an inconclusive call do not appear. Active and inactive are the calls of the source. Unless noted, the call rests on the fitted dose curve; in most records, active means well fitted curve in the direction sought with a large enough effect in the repeat runs; inconclusive means weak or mixed curves; inactive means flat fitted curve, though single readings scatter.

Key:
[1] = qHTS assay to test for compound auto fluorescence at 535 nm (green) in HEK293 cells (AID 720680)
[2] = qHTS assay to test for compound auto fluorescence at 460 nm (blue) in HEK293 cell free culture (AID 720681)
How it was run: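 Blue fluorescence (Ex 405/Em 460 nm, triamterene-equivalent) was read immediately after pin transfer of compound or DMSO into medium (DMEM, 10% FBS) without cells.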

[3] = qHTS assay to test for compound auto fluorescence at 590 nm (red) in HEK293 cell free culture (AID 720683)
How it was run: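 Red-channel autofluorescence of compounds in culture medium (DMEM, 10% FBS), no cells, measured at 540/590 nm. Rose Bengal sodium is the reference fluorophore for equivalence.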

[4] = qHTS assay to test for compound auto fluorescence at 590 nm (red) in HepG2 cell free culture (AID 720684)
How it was run: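 Plate contents were MEM with 10% FBS plus test compound or DMSO, no cells. Fluorescence was recorded with 540 nm excitation and 590 nm emission.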

[5] = qHTS assay to test for compound auto fluorescence at 460 nm (blue) in HepG2 cell free culture (AID 720685)
How it was run: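 Compound (23 nL) or DMSO pinned into cell-free MEM with 10% FBS; blue fluorescence read at 405/460 nm excitation/emission, expressed as auto-fluorescence equivalency to triamterene.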

[6] = qHTS assay to test for compound auto fluorescence at 535 nm (green) in HepG2 cell free culture (AID 720686)
[7] = qHTS assay to test for compound auto fluorescence at 460 nm (blue) in HepG2 cells (AID 720687)
How it was run: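 Blue-channel autofluorescence (Ex/Em 405/460 nm, triamterene-equivalent) was measured after 1 hr compound exposure at 37 C, 5% CO2. Cells were HepG2, plated overnight at 37 C in MEM plus 10% FBS.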

[8] = target: Glucocorticoid receptor (Homo sapiens) (UniProt P04150); assay: qHTS assay to identify small molecule agonists of the glucocorticoid receptor (GR) signaling pathway (AID 720691; active means well fitted activation curve with a large enough effect in the signal ratio in the repeat runs, not every such curve was filed as active; the % refers to the signal ratio)
How it was run: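 Reporter read-out: fluorescence intensity following 2 h room-temperature LiveBLAzer B/G FRET substrate loading. Prior step: GR-bla HeLa cells held 4 h, then treated 18 h at 37 C.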

[9] = target: Glucocorticoid receptor (Homo sapiens) (UniProt P04150); assay: qHTS assay to identify small molecule antagonists of the glucocorticoid receptor (GR) signaling pathway (AID 720692; active means well fitted inhibition curve with a large enough effect in the signal ratio in the repeat runs, not every such curve was filed as active; the % refers to the signal ratio)
How it was run: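 Dexamethasone (5 nM final) stimulated a stably integrated GRE-beta-lactamase reporter in HeLa cells during 18 h co-incubation with compounds; signal was quantified as fluorescence intensity of B/G FRET substrate after 2 h.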

[10] = qHTS assay to test for compound auto fluorescence at 535 nm (green) in HEK293 cell free culture (AID 720682)
How it was run: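 Green-channel intensity (Ex/Em 485/535 nm) was recorded from compound-treated wells containing only DMEM with 10% FBS. Fluorescein provided the equivalency standard.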
On the % scale 0 is the no-effect control and ±100 the full control effect.

Glucocorticoid receptor (Homo sapiens), sequence (P04150 whole entry, looked up): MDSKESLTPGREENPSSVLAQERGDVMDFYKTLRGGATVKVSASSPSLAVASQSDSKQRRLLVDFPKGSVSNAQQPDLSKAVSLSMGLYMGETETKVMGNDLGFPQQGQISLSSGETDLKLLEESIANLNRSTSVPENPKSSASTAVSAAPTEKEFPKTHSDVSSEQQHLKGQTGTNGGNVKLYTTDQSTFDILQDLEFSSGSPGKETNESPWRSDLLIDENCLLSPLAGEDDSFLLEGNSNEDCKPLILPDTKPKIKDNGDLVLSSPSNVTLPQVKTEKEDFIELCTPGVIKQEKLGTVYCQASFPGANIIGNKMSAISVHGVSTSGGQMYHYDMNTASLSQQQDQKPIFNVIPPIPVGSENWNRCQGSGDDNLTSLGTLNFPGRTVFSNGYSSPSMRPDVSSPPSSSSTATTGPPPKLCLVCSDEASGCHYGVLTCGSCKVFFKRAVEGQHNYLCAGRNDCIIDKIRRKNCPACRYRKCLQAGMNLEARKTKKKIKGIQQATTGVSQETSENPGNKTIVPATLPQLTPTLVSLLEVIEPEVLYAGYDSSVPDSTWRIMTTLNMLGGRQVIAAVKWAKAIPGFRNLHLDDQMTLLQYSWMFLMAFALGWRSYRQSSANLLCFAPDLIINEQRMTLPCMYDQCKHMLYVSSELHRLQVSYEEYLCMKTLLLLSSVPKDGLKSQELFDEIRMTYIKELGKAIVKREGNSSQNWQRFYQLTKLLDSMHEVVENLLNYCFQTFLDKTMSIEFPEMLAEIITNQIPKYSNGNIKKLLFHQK

ClCOCCl
inactive: outcome [1] | outcome [2] | outcome [3] | outcome [4] | outcome [5] | outcome [6] | outcome [7] | Potency [8] | Potency [9]

CCCC(C)(COC(N)=O)COC(N)=O
inactive: outcome [2] | outcome [10] | outcome [3] | outcome [4] | outcome [5] | outcome [6] | outcome [7] | Potency [8]

CCOP(=S)(OCC)SCCl
inactive: outcome [2] | outcome [10] | outcome [3] | outcome [4] | outcome [5] | outcome [6] | outcome [7] | Potency [8] | Potency [9]

C[C@H]1CCCC(=O)CCC/C=C/c2cc(O)cc(O)c2C(=O)O1
inactive: outcome [2] | outcome [10] | outcome [3] | outcome [5] | outcome [6] | outcome [7]

CC(Cc1ccccc1)NCCn1cnc2c1c(=O)n(C)c(=O)n2C (stereo not drawn)
inactive: outcome [2] | outcome [3] | outcome [4] | outcome [5] | outcome [6] | outcome [7] | Potency [8] | Potency [9]

CC(O)CCl (stereo not drawn)
inactive: outcome [2] | outcome [10] | outcome [3] | outcome [5] | outcome [6] | outcome [7] | Potency [8] | Potency [9]

COC(=O)c1ccccc1CS(=O)(=O)NC(=O)Nc1nc(OC)cc(OC)n1
inactive: outcome [2] | outcome [10] | outcome [3] | outcome [4] | outcome [5] | outcome [6] | outcome [7] | Potency [8] | Potency [9]

N#CN=C1SCCN1Cc1ccc(Cl)nc1
inactive: outcome [2] | outcome [10] | outcome [3] | outcome [4] | outcome [5] | outcome [6] | outcome [7] | Potency [8] | Potency [9]

CCN(CCO)CCO
inactive: outcome [2] | outcome [10] | outcome [3] | outcome [4] | outcome [5] | outcome [6] | outcome [7] | Potency [8] | Potency [9]

CC1N=C(N)OC1c1ccccc1 (stereo not drawn)
inactive: outcome [2] | outcome [10] | outcome [3] | outcome [4] | outcome [5] | outcome [6] | outcome [7] | Potency [8] | Potency [9]

BrCC1CO1 (stereo not drawn)
inactive: outcome [2] | outcome [10] | outcome [3] | outcome [5] | outcome [6] | outcome [7] | Potency [8] | Potency [9]

CON(C)C(=O)Nc1ccc(Br)cc1
inactive: outcome [2] | outcome [10] | outcome [3] | outcome [4] | outcome [5] | outcome [6] | outcome [7] | Potency [8]

CCCOC(=O)Cc1ccc(OCC(=O)N(CC)CC)c(OC)c1
inactive: outcome [2] | outcome [3] | outcome [4] | outcome [5] | outcome [6] | outcome [7]

Cc1cccc2sc3nncn3c12
inactive: outcome [2] | outcome [3] | outcome [4] | outcome [5] | outcome [6] | outcome [7]

O=P(O)(O)CN(CP(=O)(O)O)CP(=O)(O)O
inactive: fluorescence, % of fluorescent control [2] -0.0261% [at 18.6 µM] | activity change [10] -0.0587% [at 18.6 µM] | fluorescence, % of fluorescent control [3] 0.0352% [at 18.6 µM] | fluorescence, % of Rose Bengal [4] -0.0485% [at 18.6 µM] | fluorescence, % of fluorescent control [5] -0.13% [at 18.6 µM] | fluorescence, % of fluorescein control [6] 0.0644% [at 18.6 µM] | fluorescence, % of fluorescent control [7] -0.044% [at 18.6 µM] | Potency [8] | Potency [9]

Cc1cc(OC(=O)N(C)C)nn1C(=O)N(C)C
inactive: outcome [2] | outcome [10] | outcome [3] | outcome [4] | outcome [5] | outcome [6] | outcome [7]

COc1cccc([C@@]2(O)CCCC[C@@H]2CN(C)C)c1
inactive: outcome [2] | outcome [10] | outcome [3] | outcome [4] | outcome [5] | outcome [6] | outcome [7] | Potency [8] | Potency [9]

Cc1ccc2cc(C)ccc2c1
inactive: outcome [2] | outcome [3] | outcome [5] | outcome [6] | outcome [7] | Potency [8] | Potency [9]

CCCCOC(C)=O
inactive: outcome [2] | outcome [10] | outcome [3] | outcome [5] | outcome [6] | outcome [7]

CCOC(=O)c1ncn2c1CN(C)C(=O)c1c(I)cccc1-2
inactive: outcome [2] | outcome [3] | outcome [5] | outcome [6] | outcome [7] | Potency [8]

COc1cccc(C=O)c1
inactive: outcome [2] | outcome [10] | outcome [3] | outcome [4] | outcome [5] | outcome [6] | outcome [7] | Potency [8] | Potency [9]

CC(=O)CN(CC(C)=O)N=O
inactive: outcome [2] | outcome [3] | outcome [4] | outcome [5] | outcome [6] | outcome [7] | Potency [8]

O=C(O)C(F)(F)C(F)(F)C(F)(F)C(F)(F)C(F)(F)C(F)(F)F
inactive: outcome [2] | outcome [10] | outcome [3] | outcome [4] | outcome [5] | outcome [6] | outcome [7]

CCC(C(N)=O)N1CCCC1=O (stereo not drawn)
inactive: outcome [2] | outcome [10] | outcome [3] | outcome [4] | outcome [5] | outcome [6] | outcome [7]

ClC(Cl)(Cl)Cl
inactive: outcome [2] | outcome [10] | outcome [3] | outcome [4] | outcome [5] | outcome [6] | outcome [7]

O=C1CCCCC1Cl (stereo not drawn)
inactive: outcome [2] | outcome [10] | outcome [3] | outcome [4] | outcome [5] | outcome [6] | outcome [7] | Potency [8]

NC1(c2ccccc2)CCCCC1
inactive: outcome [2] | outcome [10] | outcome [3] | outcome [5] | outcome [6] | outcome [7]

CCOC(=O)COc1ccc(Cl)cc1Cl
inactive: outcome [2] | outcome [10] | outcome [3] | outcome [5] | outcome [6] | outcome [7] | Potency [8]

Clc1ccc(C(Cl)(Cl)Cl)cn1
inactive: outcome [2] | outcome [10] | outcome [3] | outcome [4] | outcome [5] | outcome [6] | outcome [7] | Potency [8] | Potency [9]

O=C(O)C(Cl)Br (stereo not drawn)
inactive: outcome [2] | outcome [10] | outcome [3] | outcome [4] | outcome [5] | outcome [6] | outcome [7] | Potency [8]

CN(C)C(=O)Oc1cc(OC(=O)N(C)C)cc(C(O)CNC(C)(C)C)c1 (stereo not drawn)
inactive: fluorescence, % of fluorescent control [2] 0.0217% [at 18.6 µM] | activity change [10] -0.0374% [at 18.6 µM] | fluorescence, % of fluorescent control [3] -0.0016% [at 18.6 µM] | fluorescence, % of fluorescent control [5] 0.0484% [at 18.6 µM] | fluorescence, % of fluorescein control [6] -0.0661% [at 18.6 µM] | fluorescence, % of fluorescent control [7] 0.0969% [at 18.6 µM] | Potency [8] | Potency [9]

CC(Cl)(Cl)Cl
inactive: outcome [2] | outcome [3] | outcome [5] | outcome [6] | outcome [7]

COc1cc(CCN)cc(OC)c1OC
inactive: outcome [2] | outcome [10] | outcome [3] | outcome [5] | outcome [6] | outcome [7] | Potency [8] | Potency [9]

CCN[C@H](C)Cc1cccc(C(F)(F)F)c1
inactive: outcome [2] | outcome [10] | outcome [3] | outcome [4] | outcome [5] | outcome [6] | outcome [7] | Potency [8] | Potency [9]

Oc1ccc2c3c1O[C@H]1[C@@H](O)C=C[C@H]4[C@@H](C2)NCC[C@@]341
inactive: outcome [2] | outcome [3] | outcome [4] | outcome [5] | outcome [6] | outcome [7]

CNC(=O)O/N=C(/CSC)C(C)(C)C
inactive: outcome [2] | outcome [3] | outcome [5] | outcome [6] | outcome [7] | Potency [8] | Potency [9]

CCN(CCO)CCn1c(Cc2ccccc2)nc2c1c(=O)n(C)c(=O)n2C
inactive: outcome [2] | outcome [10] | outcome [3] | outcome [4] | outcome [5] | outcome [6] | outcome [7] | Potency [8] | Potency [9]

O=C(CCl)NCO
inactive: outcome [2] | outcome [10] | outcome [3] | outcome [5] | outcome [6] | outcome [7]

CCNc1nc(Cl)nc(NC(C)(C)C)n1
inactive: outcome [2] | outcome [10] | outcome [3] | outcome [4] | outcome [5] | outcome [6] | outcome [7] | Potency [8]

C(COCC1CO1)OCC1CO1 (stereo not drawn)
inactive: outcome [2] | outcome [10] | outcome [3] | outcome [4] | outcome [5] | outcome [6] | outcome [7] | Potency [8] | Potency [9]

CC(C)(C)C(=O)C(Cl)Cl
inactive: outcome [2] | outcome [10] | outcome [3] | outcome [4] | outcome [5] | outcome [6] | outcome [7]
